# According to PubChem BioAssay AID2315 (National Center for Advancing Translational Sciences (NCATS), 2010):
# Several values for one entry are separate records, joined by “and”; a condition that tells them apart may be missing. Identical values can stand only once. Screen size: about 290,000 compounds; about 27,000 (9.3%) were called active. The full list was thinned out, with actives kept by preference. A number with no mark means an inactive call. No stated cut-off is given here; in the data, active means inhibition mostly above about 28% (no sharp cut-off); inactive means mostly below about 43%.
# Assay: A qHTS for Small Molecule Inhibitors of Shiga Toxin; further: 0% is about no effect
# Details: Vero cells, Shiga toxin protein synthesis inhibition reporter; at 38.7 µM, hits give high values
row,SMILES,inhibition
1,COc1cc(CCC(=O)N2CCN(c3ccccc3Cl)CC2)cc(OC)c1OC,-6.24%
2,COC(=O)c1c(NC(=O)c2cccs2)sc2c1CCCC2,35.1%
3,CC(=O)c1cccc(NC(=S)N2CCN(S(C)(=O)=O)CC2)c1,-3.09%
4,COc1cccc(CNC(=O)CCC2CCCN(C(=O)c3ccc(F)c(Cl)c3)C2)c1 (centres undefined),0.606%
5,COc1ccc(-n2c(=O)[nH]c3cc(C(=O)NCCc4ccc(OC)c(OC)c4)ccc3c2=O)c(OC)c1,3.16%
6,Cc1[nH]n(-c2cccc(Cl)c2)c(=O)c1-c1ccc(Cl)cc1,34.8%
7,Cc1c(CNCCc2ccccc2)c(C(=O)O)c(C)n1-c1ccccc1,-0.721%
8,COc1ccccc1C(=O)NC(CCSC)C(=O)NNC(=O)c1csc(N2CCOCC2)n1 (centres undefined),-15.3%
9,O=C(CSc1n[nH]c(=O)n1-c1ccccc1)Nc1ccccc1C(F)(F)F,-2.01%
10,COc1ccc(C(=O)NC(C)CCc2ccccc2)c(OC)c1 (centres undefined),22.2%
11,Cc1ccc(C(=O)NCCNC(=O)c2ccccc2)cc1,-8.28%
12,CCC(C)Sc1nc2c(cnn2-c2ccc(F)cc2)c(=O)[nH]1 (centres undefined),-5.58%
13,CC(C)CNC(=O)C(=O)NCc1ccccc1,15.5%
14,COCCN1C(=O)C(=O)/C(=C(/O)c2ccc(S(=O)(=O)N3CCOCC3)cc2)C1c1ccc(O)c(OC)c1 (centres undefined),2.24%
15,COc1cccc(C(=O)OCc2cc(=O)oc3c(C)c(C)ccc23)c1OC,4.14%
16,NC(=O)c1nsc(C(=O)N(CCCN2CCOCC2)C(C(=O)NC2CCCCC2)c2ccc(Cl)cc2)c1N (centres undefined),-2.14%
17,O=C(/C=C/c1ccc(Cl)cc1)Nc1ccc(Br)cn1,34.5%
18,CCOc1ccccc1-c1nc(CN2CCC(C(=O)N3CCOCC3)CC2)c(C)o1,-7.77%
19,C=CCOc1nc2c(c(=O)n(C)c(=O)n2C)n1Cc1ccc(Cl)cc1Cl,-1.49%
20,Cc1ccc(C)c(NC(=S)NNC(=O)c2csc(C)c2)c1,22.3% (active)
21,O=C(CCC(=O)c1cccs1)NC1CCCCCC1,29.7%
22,C/C(N)=C(/C#N)C(=O)COC(=O)c1cc(-c2ccc(C)cc2)nc2ccccc12,53.2% (active)
23,CCN1CCCC1CNC(=O)c1cc2cc(OC)c(OC)cc2[nH]1 (centres undefined),-5.24%
24,COc1ccc(S(=O)(=O)N2CCOC2CNC(=O)C(=O)NCc2ccc(F)cc2)cc1 (centres undefined),-3.23%
25,O=C(Nc1ccccc1)c1ccc2nsnc2c1,64.7% (active)

row,SMILES,inhibition
1,COc1ccc(-c2cn[nH]c2-c2ccc(OC)cc2)cc1,-4.19%
2,COC(=O)c1cccc(C(=O)N2CCC(CCC(=O)NCc3ccc(F)cc3)CC2)c1,-4.62%
3,CCN1C(=O)/C(=C2/Sc3ccccc3N2CCCS(=O)(=O)O)SC1=S,13.4% and -2.41%
4,COc1cc(/C=N\Nc2ccc([N+](=O)[O-])cn2)ccc1OCC(=O)O,31.3%
5,COc1ccc(-n2nnnc2SCC(=O)Nc2ccccc2)cc1,-15.5%
6,COc1cc(/C(=C/c2ccccc2)c2ccccc2)c2c(c1)oc1ccccc12,-7.7%
7,CCc1cc2c(=O)n(-c3ccccc3)c(SCC(=O)O)nc2s1,-7.15%
8,O=C(COC(=O)c1cccs1)NCc1cccs1,40% (active)
9,COC(=O)CN1C(=O)[C@H]2[C@@H](/C=C/c3ccccc3)N3C(=O)CN(CC4CC4)C(=O)[C@@]3(Cc3ccccc3)[C@H]2C1=O,-11.8%
10,CCS(=O)(=O)c1cc([N+](=O)[O-])c(Sc2ccccc2N)s1,101% (active)
11,COC(=O)c1c(NC(=O)C(=O)N2CCCCC2)sc2c1CC(C)(C)OC2,-9.37%
12,CCOc1cc(CN2CCCC(CO)(Cc3ccc(F)cc3F)C2)ccc1OC (centres undefined),1.36%
13,Cc1cccc(OCC(O)Cn2c(N3CCCCC3)nc3c2c(=O)[nH]c(=O)n3C)c1 (centres undefined),35.6%
14,O=C(/C=C/Nc1ccccc1)c1cnc(-c2ccccc2)s1,-10.9%
15,COc1ccccc1NC(=O)c1ccc(C)s1,73.7% (active)
16,O=C(CSc1ccc(-c2ccco2)nn1)Nc1cccc(F)c1,38.8%
17,CCOC(=O)c1c(NC(=O)c2ccc(N3CCOCC3)c([N+](=O)[O-])c2)sc(C)c1C,9.37%
18,COCCc1nn2c(=O)cc(COC(=O)c3cc(OC)c(OC)c(OC)c3)nc2s1,-8.18%
19,Cn1c(S(=O)(=O)O)nc2ccccc21,-9%
20,COCCN(C(=O)C(C)C)c1nnc(-c2ccc(C(C)(C)C)cc2)s1,24.3%
21,Cc1cc2[nH]ncc2cc1NC(=S)NC(=O)c1ccccc1,34.9% (active)
22,O=C1NC(c2cccc(Cl)c2)Nc2ccccc21 (centres undefined),18.4%
23,CCCCC(C(=O)NC(C)(C)C)N(Cc1ccccc1)C(=O)c1snc(C(N)=O)c1N (centres undefined),-1.85%
24,COc1ccc(C)cc1NC(=O)CN(C)S(=O)(=O)c1ccc2c(c1)n(C)c(=O)c(=O)n2C,3.45%
